Source: PubChem BioAssay (NCATS)
Results filed as inconclusive are left out. The source made the active and inactive calls. Unless noted, calls follow the shape of the dose curve; as a rule, active = well fitted curve in the direction sought with a large enough effect; inconclusive = small, poorly fitted or top-dose-only effect, or another doubt; inactive = no such curve, though single readings can be large; an effect the other way counts as inactive or inconclusive.

Experiments:
[1] = target: Lysosomal acid glucosylceramidase (Homo sapiens) (UniProt P04062); assay: Glucocerebrosidase-p2 (AID 348; in the data active = potency below about 10 µM; also: potency is read from the fitted curve at half-maximal effect); conditions: purified GBA, blue fluorogenic substrate, 40 min
Lysosomal acid glucosylceramidase (Homo sapiens), sequence (P04062 whole entry, looked up): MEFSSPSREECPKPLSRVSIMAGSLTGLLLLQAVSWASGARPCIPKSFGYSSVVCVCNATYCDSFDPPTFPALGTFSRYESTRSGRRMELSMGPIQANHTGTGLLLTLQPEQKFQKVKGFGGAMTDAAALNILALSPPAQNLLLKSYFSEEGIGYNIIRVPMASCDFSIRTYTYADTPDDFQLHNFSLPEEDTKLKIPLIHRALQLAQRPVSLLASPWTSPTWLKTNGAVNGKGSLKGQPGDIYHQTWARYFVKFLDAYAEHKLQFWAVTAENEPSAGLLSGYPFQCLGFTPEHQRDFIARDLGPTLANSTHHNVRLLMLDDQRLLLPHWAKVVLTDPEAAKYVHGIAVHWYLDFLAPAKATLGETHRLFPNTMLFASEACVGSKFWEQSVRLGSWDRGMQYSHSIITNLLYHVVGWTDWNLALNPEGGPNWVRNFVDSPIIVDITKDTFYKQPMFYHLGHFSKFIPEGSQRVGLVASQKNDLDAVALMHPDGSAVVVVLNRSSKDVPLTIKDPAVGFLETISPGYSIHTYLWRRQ
How it was run: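 Normal human glucocerebrosidase (0.2 nM) with blue fluorogenic substrate (80 uM final) in citrate/phosphate pH 5.9 with 10mM sodium taurocholate, 0.01% tween-20; 40 min RT, NaOH/glycine stop; fluorescence Ex 365/Em 440; AC50 from a titration from 0.6 nM upwards.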

[2] = AP1 Signaling Pathway (AID 357; active = well fitted curve in either direction with a large enough effect, not every such curve was filed as active; also: % is scaled to controls: 0 for no effect and ±100 for the full control effect); conditions: ME-180 AP-1-bla reporter, EGF-induced, beta-lactamase ratio, 5 h; at 7.69 µM (top of the series) unless noted
How it was run: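 In this screen, ME-180 cells in Opti-MEM with 0.5% dialyzed FBS received EC50 EGF and compound titrations for 5 h. AP-1 reporter beta-lactamase was detected via CCF4 ratio, giving AC50 for positive and negative modulators.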

[3] = target: Cytochrome P450 1A2 (Homo sapiens) (UniProt P05177); assay: p450-cyp1a2 (AID 410; calls by dose curve; also: potency is read from the fitted curve at half-maximal effect); conditions: recombinant CYP1A2, luciferin-ME demethylation, luminescence; series mostly up to 57 µM
Cytochrome P450 1A2 (Homo sapiens), sequence (P05177 whole entry, looked up): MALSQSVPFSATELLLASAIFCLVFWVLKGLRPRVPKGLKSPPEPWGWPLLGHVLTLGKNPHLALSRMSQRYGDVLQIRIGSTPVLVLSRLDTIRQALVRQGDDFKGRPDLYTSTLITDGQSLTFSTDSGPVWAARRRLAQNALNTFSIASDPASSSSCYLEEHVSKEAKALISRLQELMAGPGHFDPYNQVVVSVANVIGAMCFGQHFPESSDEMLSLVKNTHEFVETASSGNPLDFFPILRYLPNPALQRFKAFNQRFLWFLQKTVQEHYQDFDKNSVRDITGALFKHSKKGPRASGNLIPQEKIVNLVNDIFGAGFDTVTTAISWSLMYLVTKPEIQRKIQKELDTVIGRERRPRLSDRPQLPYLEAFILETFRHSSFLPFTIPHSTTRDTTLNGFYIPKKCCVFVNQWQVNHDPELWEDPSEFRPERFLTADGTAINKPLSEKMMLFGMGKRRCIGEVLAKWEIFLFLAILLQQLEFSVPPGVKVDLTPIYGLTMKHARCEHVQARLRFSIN
How it was run: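 Read-out is luminescence from luciferin produced by CYP1A2 demethylation of Luciferin-ME (100uM, at Km). Detection reagent stopped the 60 min NADPH-dependent reaction; signals were normalized to 57 uM furafylline.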

[4] = target: Glucocorticoid receptor (Homo sapiens) (UniProt P04150); assay: GR-GFP Redistribution (AID 450;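 active = compounds whose dose series gives a full or clear partial fitted curve of increased nuclear translocation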; also: potency is read from the fitted curve at half-maximal effect); conditions: U2OS GR-GFP nuclear translocation, laser cytometry, 2 h
Glucocorticoid receptor (Homo sapiens), sequence (P04150 whole entry, looked up, the tested form may be a part): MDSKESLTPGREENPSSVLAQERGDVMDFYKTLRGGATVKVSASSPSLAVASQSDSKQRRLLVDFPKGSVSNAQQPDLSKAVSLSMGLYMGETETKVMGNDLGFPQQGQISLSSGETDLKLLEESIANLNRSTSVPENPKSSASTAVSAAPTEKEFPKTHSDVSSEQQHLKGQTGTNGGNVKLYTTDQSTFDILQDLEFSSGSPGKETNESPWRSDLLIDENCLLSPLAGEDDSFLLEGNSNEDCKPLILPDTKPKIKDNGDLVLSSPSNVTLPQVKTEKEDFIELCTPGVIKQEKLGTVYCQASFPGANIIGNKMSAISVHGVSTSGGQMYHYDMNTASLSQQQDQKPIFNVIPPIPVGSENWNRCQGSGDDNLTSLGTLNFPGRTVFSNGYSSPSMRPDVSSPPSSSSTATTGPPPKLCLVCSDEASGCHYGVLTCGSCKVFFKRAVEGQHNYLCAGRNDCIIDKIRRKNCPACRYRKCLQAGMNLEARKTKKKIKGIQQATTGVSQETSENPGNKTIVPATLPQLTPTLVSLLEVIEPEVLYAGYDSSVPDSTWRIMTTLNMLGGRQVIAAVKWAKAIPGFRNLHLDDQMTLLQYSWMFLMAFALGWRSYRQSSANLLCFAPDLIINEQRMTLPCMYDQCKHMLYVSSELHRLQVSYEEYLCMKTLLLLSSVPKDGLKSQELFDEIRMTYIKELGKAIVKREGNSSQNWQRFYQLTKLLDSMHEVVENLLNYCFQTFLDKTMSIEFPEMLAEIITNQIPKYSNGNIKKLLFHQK

[5] = target: Glucocorticoid receptor (Homo sapiens) (UniProt P04150); assay: GR-EFC Redistribution (AID 451; calls by dose curve; also: potency is read from the fitted curve at half-maximal effect); conditions: CHO-K1 GR-EFC translocation, beta-gal luminescence, 2 h
How it was run: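 Translocation of GR-ED fusion to nuclear EA restores b-gal, read by luminescence after 1 h room-temperature detection. Engineered CHO-K1 biosensor cells, 1,000/well, exposed 2 h at 37 C to titrations up to 46 uM final.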

[6] = target: Mitogen-activated protein kinase 10 (Mus musculus) (UniProt Q61831); assay: JNK3 AlphaScreen Assay (AID 530; active = well fitted curve in either direction with a large enough effect, not every such curve was filed as active;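 also: kinase came from lysate of stimulated human HepG2 cells; signal reports phosphorylation of biotinylated GST-cJun 1-79 at Ser73 with 10 µM ATP; % is scaled to controls: 0 for no effect and ±100 for the full control effect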); conditions: JNK3 lysate, c-Jun phosphorylation; series mostly up to 57.1 µM
How it was run: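 Kinase buffer: 20 mM Tris-HCl pH 7.6, 10 mM MgCl2, 1 mM DTT, 0.1 mM Na3VO4, 0.01% Tween-20; ATP 10 uM. Substrate biotin-GST-cJun(1-79), enzyme from activated HepG2 lysates. Detection by Ser73 phospho-antibody AlphaScreen.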

[7] = target: 3',5'-cyclic-AMP phosphodiesterase 4B (Homo sapiens) (UniProt Q07343); assay: qHTS Assay for Inhibitors of PDE-IV (AID 607; active = well fitted activation curve with a large enough effect in the main read-out, with a control signal flat, not every such curve was filed as active; also: % of control where 0% means no effect); conditions: HEK293 ACTOne CNG channel cells, membrane potential fluorescence; series mostly up to 22.9 µM
3',5'-cyclic-AMP phosphodiesterase 4B (Homo sapiens), sequence (Q07343 whole entry, looked up): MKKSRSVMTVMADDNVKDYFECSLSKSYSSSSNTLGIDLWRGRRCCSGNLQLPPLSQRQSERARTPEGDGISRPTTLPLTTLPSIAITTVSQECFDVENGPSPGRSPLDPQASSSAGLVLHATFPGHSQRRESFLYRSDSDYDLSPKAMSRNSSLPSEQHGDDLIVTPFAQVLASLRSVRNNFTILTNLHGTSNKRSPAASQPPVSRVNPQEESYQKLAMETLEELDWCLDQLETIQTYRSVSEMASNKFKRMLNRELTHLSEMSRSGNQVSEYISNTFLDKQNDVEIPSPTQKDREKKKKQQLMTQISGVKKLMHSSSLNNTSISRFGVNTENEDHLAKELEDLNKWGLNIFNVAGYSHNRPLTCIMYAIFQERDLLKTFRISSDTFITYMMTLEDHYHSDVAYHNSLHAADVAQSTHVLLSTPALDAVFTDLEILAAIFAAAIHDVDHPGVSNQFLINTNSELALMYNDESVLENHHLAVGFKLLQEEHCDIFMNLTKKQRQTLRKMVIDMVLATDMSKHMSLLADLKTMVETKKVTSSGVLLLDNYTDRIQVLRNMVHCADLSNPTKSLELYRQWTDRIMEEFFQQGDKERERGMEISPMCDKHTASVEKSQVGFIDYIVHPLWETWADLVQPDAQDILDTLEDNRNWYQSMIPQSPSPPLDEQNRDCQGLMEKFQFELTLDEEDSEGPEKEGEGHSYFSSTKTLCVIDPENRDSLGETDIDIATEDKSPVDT
How it was run: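 The readout is membrane depolarisation from a cAMP-sensing CNG channel, detected with a potential dye at ex 535/em 590. Cells were HEK293-derived (endogenous PDE-IV) at 1000 cells/well, titrated up to 22.9 uM final.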

[8] = qHTS Assay for Lipid Storage Modulators (AID 1519; calls by dose curve); conditions: Drosophila S3 cells, BODIPY lipid droplet/cell ratio, laser cytometry, cells loaded with oleic acid; for activity change, negative = inhibition: at 57.5 µM (top of the series)
How it was run: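 Cells seeded at 5,000 per well were treated with compounds over a concentration series and loaded with oleic acid (400 uM, as added). Lipid droplet fluorescence (488 nm excitation, 500-530 nm channel) was read by laser-scanning cytometry and normalized to 20 uM Triacsin C.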

[9] = target: Dual specificity protein kinase CLK4 (Homo sapiens) (UniProt Q9HAZ1); assay: qHTS Assay for Inhibitors of CDC-like Kinase 4 (Kinase-Glo Assay) (AID 1770); conditions: recombinant Clk4, Kinase-Glo ATP depletion luminescence; series mostly up to 66.7 µM; also: % is scaled to controls: 0 for no effect and ±100 for the full control effect; nearly all actives have a fitted effect of over 65% in size
Dual specificity protein kinase CLK4 (Homo sapiens), sequence (Q9HAZ1 whole entry, looked up): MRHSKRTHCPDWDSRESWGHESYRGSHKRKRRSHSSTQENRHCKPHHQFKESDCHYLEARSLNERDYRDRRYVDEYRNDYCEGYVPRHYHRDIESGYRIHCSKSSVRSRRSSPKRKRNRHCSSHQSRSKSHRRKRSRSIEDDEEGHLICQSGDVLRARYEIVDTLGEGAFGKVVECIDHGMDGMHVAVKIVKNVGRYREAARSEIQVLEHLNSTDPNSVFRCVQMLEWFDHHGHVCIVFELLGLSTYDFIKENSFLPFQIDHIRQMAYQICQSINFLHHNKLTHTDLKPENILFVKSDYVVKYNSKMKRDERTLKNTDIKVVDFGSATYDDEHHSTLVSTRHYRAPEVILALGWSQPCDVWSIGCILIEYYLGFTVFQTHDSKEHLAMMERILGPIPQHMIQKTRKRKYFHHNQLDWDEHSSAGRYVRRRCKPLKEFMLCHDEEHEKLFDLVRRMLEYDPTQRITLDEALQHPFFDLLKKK
How it was run: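 Inhibition was judged from remaining ATP, measured by Ultra-Glo luciferase bioluminescence after Clk4 (25 nM) had acted on RS peptide at 1 uM ATP for 4.5 hours, room temperature.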

[10] = target: Dual specificity protein kinase CLK4 (Homo sapiens) (UniProt Q9HAZ1); assay: qHTS Assay for Inhibitors of CDC-like Kinase 4 (ADP-FP Assay) (AID 1795); conditions: Transcreener ADP fluorescence polarization; series mostly up to 50 µM;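 also: recombinant human CLK4 phosphorylating RS repeat peptide at 1 µM ATP; % is scaled to controls: 0 for no effect and ±100 for the full control effect; nearly all actives have a fitted effect of over 60% in size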
How it was run: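 Inhibition of ADP formation by 6.25 nM Clk4 is measured using 1 uM ATP and 100 uM RS repeat peptide over one hour. Produced ADP displaces a fluorescent tracer from antibody, lowering polarization.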

[11] = target: Ubiquitin carboxyl-terminal hydrolase 1 (Homo sapiens) (UniProt O94782); assay: Inhibitors of USP1/UAF1: Pilot qHTS (AID 504865); conditions: purified USP1/UAF1, Ub-rhodamine cleavage fluorescence; series mostly up to 54.9 µM;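 also: rhodamine fluorescence freed from ubiquitin-rhodamine substrate followed over time; top concentration of the series differs between compounds; % is scaled to controls: 0 for no effect and ±100 for the full control effect; nearly all actives have a fitted effect of over 35% in size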
Ubiquitin carboxyl-terminal hydrolase 1 (Homo sapiens), sequence (O94782 whole entry, looked up): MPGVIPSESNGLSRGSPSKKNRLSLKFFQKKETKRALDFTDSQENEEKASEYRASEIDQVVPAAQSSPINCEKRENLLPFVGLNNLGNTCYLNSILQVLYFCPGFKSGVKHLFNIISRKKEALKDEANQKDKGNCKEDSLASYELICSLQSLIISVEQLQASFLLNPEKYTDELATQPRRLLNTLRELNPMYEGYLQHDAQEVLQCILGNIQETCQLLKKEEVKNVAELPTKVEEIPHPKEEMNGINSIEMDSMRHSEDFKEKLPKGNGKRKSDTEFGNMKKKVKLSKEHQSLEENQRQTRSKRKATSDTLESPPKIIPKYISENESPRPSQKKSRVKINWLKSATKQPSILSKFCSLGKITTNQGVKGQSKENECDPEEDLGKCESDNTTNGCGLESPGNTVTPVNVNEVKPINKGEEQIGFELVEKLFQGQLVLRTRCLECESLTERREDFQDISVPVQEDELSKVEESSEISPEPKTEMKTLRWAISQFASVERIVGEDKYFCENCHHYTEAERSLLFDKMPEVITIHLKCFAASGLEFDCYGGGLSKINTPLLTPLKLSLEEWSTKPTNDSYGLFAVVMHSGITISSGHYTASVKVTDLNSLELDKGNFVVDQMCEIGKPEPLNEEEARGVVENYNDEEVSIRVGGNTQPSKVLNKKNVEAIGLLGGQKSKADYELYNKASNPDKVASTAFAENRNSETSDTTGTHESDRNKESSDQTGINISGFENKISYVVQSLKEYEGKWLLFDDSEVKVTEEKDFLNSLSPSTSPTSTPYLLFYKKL
How it was run: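 Kinetic fluorescence assay: 1nM USP1/UAF1, 15 min compound preincubation, then 150nM Ub-Rho; 480/540 nm.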

[12] = Counterscreen qHTS for small molecule stabilizers of the endoplasmic reticulum resident proteome: GLuc-NoTag assay (AID 1508627); conditions: Gaussia luciferase NoTag secretion counterscreen, luminescence, thapsigargin 100 nM for final 4 h; series mostly up to 76.4 µM;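 also: SH-SY5Y cells given compound then 100 nM thapsigargin to empty ER calcium; 0% = thapsigargin alone and -100% = DMSO vehicle control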
How it was run: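 Counterscreen line: SH-SY5Y-GLuc-NoTag cells, treated with compound 19 hr before a 4 hr, 100 nM thapsigargin calcium depletion. Secreted Gaussia luciferase in the medium was measured by luminescence after coelenterazine was added (0.07x final), with cells unlysed.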

[13] = Confirmatory qHTS for small molecule stabilizers of the endoplasmic reticulum resident proteome: Secreted ER Calcium Modulated Protein (SERCaMP) assay (AID 1508628); conditions: SERCaMP secreted luciferase ER calcium/proteostasis reporter; series mostly up to 76.3 µM; also: nearly all actives have a fitted effect of over 40% in size; also: potency is read from the fitted curve at half-maximal effect
How it was run: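 GLuc-SERCaMP-expressing SH-SY5Y cells, pretreated 16 h with compound, are challenged with thapsigargin to empty ER calcium stores; after 4 h, coelenterazine is added directly to the medium and luminescence is imaged.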

[14] = NFAT Signaling Pathway (AID 444; active = well fitted curve in either direction with a large enough effect, not every such curve was filed as active;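 also: carbachol stimulus at about its EC50 of 1 µM final; % is scaled to controls: 0 for no effect and ±100 for the full control effect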); conditions: Jurkat NFAT-bla M1, carbachol, beta-lactamase ratio, 5 h; at 7.69 µM (top of the series) unless noted
How it was run: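 Read-out: CCF4 FRET ratio (460 nm/530 nm) after 1 h RT dye loading, used for %activity and AC50 from titration series. Cells: Jurkat NFAT-β-lactamase/M1 line, treated with compound plus 1 uM carbachol for 5 h, 37 °C.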

[15] = Stat Signaling Pathway (AID 446; active = well fitted curve in either direction with a large enough effect, not every such curve was filed as active;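 also: ME-180 cervical cancer cells given 40 pM IL-6 alongside compound; SIE-controlled beta-lactamase reporter measured as 460/530 nm FRET emission ratio; % is scaled to controls: 0 for no effect and ±100 for the full control effect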); conditions: ME-180 (cervical carcinoma) SIE beta-lactamase reporter, IL-6 stimulated, 5 h; at 7.69 µM (top of the series) unless noted
How it was run: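 Emission at 460 and 530 nm (excitation 405 nm) reports SIE-controlled beta-lactamase in ME-180 cells. Cells received compound with 40 pM IL-6 for 5 hrs at 37 C; data scaled between 300 pM IL-6 and 125 nM JAK-inhibitor controls.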

[16] = Cell Viability qHTS for small molecule stabilizers of the endoplasmic reticulum resident proteome (AID 1508629); conditions: cell viability counter-screen, 100 nM thapsigargin for final 4 h
[17] = target: Cytochrome P450 3A4 (Homo sapiens) (UniProt P08684); assay: qHTS Assay for Activators of Cytochrome P450 3A4 (AID 885); conditions: recombinant CYP3A4, Luciferin-PPXE luminescence, 60 min; series mostly up to 57.1 µM; also: nearly all actives have a fitted effect of over 65% in size
Cytochrome P450 3A4 (Homo sapiens), sequence (P08684 whole entry, looked up): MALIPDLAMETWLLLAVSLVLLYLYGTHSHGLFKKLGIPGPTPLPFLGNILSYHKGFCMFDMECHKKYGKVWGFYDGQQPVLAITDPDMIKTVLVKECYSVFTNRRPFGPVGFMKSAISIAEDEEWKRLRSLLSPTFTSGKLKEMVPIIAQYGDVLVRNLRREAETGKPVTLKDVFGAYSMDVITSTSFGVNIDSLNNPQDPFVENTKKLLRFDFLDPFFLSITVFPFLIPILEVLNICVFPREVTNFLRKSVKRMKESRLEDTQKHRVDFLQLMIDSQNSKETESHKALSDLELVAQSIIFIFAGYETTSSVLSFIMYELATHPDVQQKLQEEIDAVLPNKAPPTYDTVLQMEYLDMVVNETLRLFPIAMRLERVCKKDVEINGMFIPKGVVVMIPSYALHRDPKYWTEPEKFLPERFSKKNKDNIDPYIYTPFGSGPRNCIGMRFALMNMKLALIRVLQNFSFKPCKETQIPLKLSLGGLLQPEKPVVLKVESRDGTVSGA
How it was run: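 Activators are scored by enhanced luminescence from CYP3A4 conversion of luciferin-PPXE (25uM, equal to KM) to luciferin, after 60 min at RT with an NADPH-regenerating system.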

[18] = measured here: cell count channel max response
[19] = measured here: lipid channel max response

Question: With `COc1ccc(-c2nc3cnc(N4CCN(C)CC4)nc3n(-c3ccc(OC)cc3)c2=O)cc1` as the compound, how does the Potency [1] read?
Answer: Its Potency is > 11.4 µM (inactive).

Question: And the activity change, negative = inhibition [2]?
Answer: The activity change, negative = inhibition was 41.4% (inactive).

Question: What about the Potency [3] of the same compound?
Answer: The Potency was 15.8 µM (active).

Question: What about the Potency [4] of the same compound?
Answer: The Potency was > 9.22 µM (inactive).

Question: And the Potency [5]?
Answer: Its Potency is > 46 µM (inactive).

Question: And the outcome [6]?
Answer: The outcome was “inactive”.

Question: And the Potency [7]?
Answer: Its Potency is “inactive”.

Question: What about the activity change, negative = inhibition [8] of the same compound?
Answer: The activity change, negative = inhibition was 3.89% (inactive).

Question: What about the max response [8, 18] of the same compound?
Answer: Its max response is 28.9%.

Question: What about the max response [8, 19] of the same compound?
Answer: Its max response is 29.8%.

Question: What about the Potency [9] of the same compound?
Answer: The Potency was “inactive”.

Question: What about the Potency [10] of the same compound?
Answer: The Potency was “inactive”.

Question: And the Potency [11]?
Answer: The Potency was “inactive”.

Question: And the Potency [12]?
Answer: Its Potency is “inactive”.

Question: What about the Potency [13] of the same compound?
Answer: The Potency was “inactive”.

Question: Which Potency [1] does the source give for `COCCn1c(=O)c(CCc2ccccc2)nc2cnc(N3CCN(C)CC3)nc21` here?
Answer: Its Potency is > 11.4 µM (inactive).

Question: What about the activity change, negative = inhibition [2] of the same compound?
Answer: The activity change, negative = inhibition was 2.87% (inactive).

Question: What about the activity change, negative = inhibition [14] of the same compound?
Answer: The activity change, negative = inhibition was -7.4% (inactive).

Question: And the activity, negative = inhibition [15]?
Answer: The activity, negative = inhibition was -8.57% (inactive).

Question: What about the Potency [4] of the same compound?
Answer: Its Potency is > 9.22 µM (inactive).

Question: What about the Potency [5] of the same compound?
Answer: Its Potency is > 46 µM (inactive).

Question: What about the outcome [6] of the same compound?
Answer: Its outcome is “inactive”.

Question: And the Potency [7]?
Answer: Its Potency is “inactive”.

Question: And the activity change, negative = inhibition [8]?
Answer: Its activity change, negative = inhibition is 5.96% (inactive).

Question: And the max response [8, 18]?
Answer: Its max response is -2.68%.

Question: And the max response [8, 19]?
Answer: The max response was 4.85%.

Question: And the Potency [12]?
Answer: Its Potency is “inactive”.

Question: What about the max response [16] of the same compound?
Answer: The max response was 0.276% (inactive).

Question: Which Potency [1] does the source give for `COc1ccc(-c2nc3cnc(N4CCNCC4)nc3n(-c3ccccc3)c2=O)cc1` here?
Answer: The Potency was > 11.4 µM (inactive).

Question: And the Potency [4]?
Answer: Its Potency is > 9.22 µM (inactive).

Question: What about the Potency [5] of the same compound?
Answer: The Potency was > 46 µM (inactive).

Question: And the outcome [6]?
Answer: Its outcome is “inactive”.

Question: What about the Potency [7] of the same compound?
Answer: The Potency was “inactive”.

Question: And the activity change, negative = inhibition [8]?
Answer: Its activity change, negative = inhibition is 3% (inactive).

Question: What about the max response [8, 18] of the same compound?
Answer: Its max response is 10.3%.

Question: What about the max response [8, 19] of the same compound?
Answer: Its max response is 4.43%.

Question: What about the Potency [12] of the same compound?
Answer: The Potency was “inactive”.

Question: What about the Potency [13] of the same compound?
Answer: The Potency was “inactive”.

Question: What does the source list for `COc1ccc(NC(=O)N2CCC3(CC2)CCN(S(=O)(=O)c2ccccc2)CC3)cc1`?
Answer: Potency [1]: > 11.4 µM (inactive); activity change, negative = inhibition [2]: -24% (inactive); Potency [3]: 31.6 µM (active); activity change, negative = inhibition [14]: -21.7% (inactive); activity, negative = inhibition [15]: -16.7% (inactive); Potency [5]: > 46 µM (inactive); outcome [6]: inactive; Potency [7]: inactive; Potency [17]: inactive; activity change, negative = inhibition [8]: 2.68% (inactive); max response [8, 18]: 2.58%; max response [8, 19]: 8.36%; Potency [12]: inactive; Potency [13]: inactive; max response [16]: -18.8% (inactive)

Question: Which results are given for `O=c1c(-c2cccs2)nc2cnc(N3CCNCC3)nc2n1-c1ccccc1`?
Answer: Potency [1]: > 11.4 µM (inactive); Potency [3]: 2.51 µM (active); Potency [4]: > 9.22 µM (inactive); Potency [5]: > 46 µM (inactive); outcome [6]: inactive; Potency [7]: inactive; Potency [17]: inactive; Potency [12]: inactive; Potency [13]: inactive; max response [16]: 6.37% (inactive)

Question: What does the source list for `O=c1c(-c2ccccc2)nc2cnc(N3CCNCC3)nc2n1C1CC1`?
Answer: Potency [1]: > 11.4 µM (inactive); activity change, negative = inhibition [2]: 27.1% (inactive); Potency [3]: 3.98 µM (active); activity change, negative = inhibition [14]: 100% (inactive); Potency [4]: > 9.22 µM (inactive); Potency [5]: > 46 µM (inactive); outcome [6]: inactive; Potency [7]: inactive; Potency [17]: inactive; activity change, negative = inhibition [8]: 5.31% (inactive); max response [8, 18]: 32.7%; max response [8, 19]: 42.5%; Potency [12]: inactive; Potency [13]: 39.8 µM (active)
